Reference: the supplement of paper PMC8699584
Where a name gives a salt, the structure may show the parent alone. ± gives the standard deviation of the averaged measurements.

Assays:
[1] = tested on: Molm13; assay: cell viability relative to DMSO control (bortezomib = 0%); higher = less growth inhibition; conditions: 10 nM; 72 h
Method in brief: (§1)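 In duplicate runs, a library of 679 approved and investigational compounds in 384-well plates received acute myeloid leukemia cells at 1000 cells per well in 50 µL, with each compound at a single 10 nM dose for 72 h. CellTiter-Glo luminescence, read on an EnVision reader, served as the viability measure. Each plate was normalized by linear regression between DMSO-treated cells (100%) and positive-control-treated cells (0%).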

[2] = tested on: Mv4-11; assay: as above; conditions: 10 nM; 72 h
Method in brief: as §1

Row | Compound | cell viability [1] | cell viability [2]
1 | C=CC(=O)Nc1cc(Nc2nccc(-c3cn(C)c4ccccc34)n2)c(OC)cc1N(C)CCN(C)C | 107 ± 17% | 114 ± 3.5%
2 | COc1cc2ncnc(Nc3ccc(F)c(Cl)c3)c2cc1OCCCN1CCOCC1 [Gefitinib] | 114.4 ± 0.96% | 120 ± 1.4%
3 | CC(CCc1ccccn1)(CCc1ccccn1)C(=O)c1ccccc1 | 112 ± 14% | 109 ± 12%
4 | Oc1cc(-c2nc(-c3ccccc3)[nH]c2-c2ccncc2)ccc1Cl | 105 ± 34% | 105 ± 3.6%
5 | CC(C)c1ccc2c(c1)CC[C@@H]1[C@@](C)(CN)CCC[C@@]21C [Leelamine (hydrochloride)] | 101.6 ± 0.018% | 96.46 ± 0.32%
6 | Nc1cc(C(F)(F)F)c(-c2nc(N3CCOCC3)nc(N3CCOCC3)n2)cn1 | 94.3 ± 30% | 109 ± 5.2%
7 | CCCCNc1ncc(-c2ccc(CN3CCOCC3)cn2)c(NC2CCC(O)CC2)n1 (stereo unspecified) | 94.6 ± 6.1% | 99.9 ± 5.7%
8 | O=C1NC(=O)C(c2c[nH]c3ccccc23)=C1c1c[nH]c2ccccc12 [Bisindolylmaleimide IV] | 105 ± 5.2% | 100 ± 2.6%
9 | Cc1cc(CN2CCN(c3c(Br)cnc4nc(-c5ccc(N6CCN(C)CC6)cc5)[nH]c34)CC2)no1 | 85.6 ± 1.8% | 95.3 ± 3.4%
10 | O=C(Nc1ccc2[nH]nc(-c3ccncc3)c2c1)[C@@H]1CCN(CC(=O)N2CCN(c3ccc(-c4ncccn4)cc3)CC2)C1 | 92 ± 12% | 95.8 ± 19%
11 | CNC(=O)c1ccccc1Nc1cc(Nc2ccc(N3CCOCC3)cc2OC)ncc1C(F)(F)F | 105 ± 16% | 109 ± 25%
12 | Nc1[nH]nc2nnc(-c3c(-c4ccccc4)nn4ccccc34)cc12 | 95.5 ± 1.6% | 109 ± 11%
13 | CCCS(=O)(=O)Nc1ccc(F)c(C(=O)c2c[nH]c3ncc(-c4ccc(Cl)cc4)cc23)c1F [Vemurafenib (PLX4032, RG7204)] | 101 ± 7% | 105 ± 1.1%
14 | Cn1cnc2c(F)c(Nc3ccc(Br)cc3Cl)c(C(=O)NOCCO)cc21 [Selumetinib (AZD6244)] | 106 ± 18% | 106 ± 3.2%
15 | C[C@H]1Oc2cc(cnc2N)-c2c(nn(C)c2C#N)CN(C)C(=O)c2ccc(F)cc21 | 115 ± 8.8% | 112 ± 19%
16 | CCCCCCCCCCCCCCCCOP(=O)([O-])OCC[N+](C)(C)C [Miltefosine] | 76.2 ± 20% | 102 ± 7.5%
17 | CC1(C)OC(=O)C=C[C@]2(C)[C@H]3CC[C@@]4(C)[C@H](c5ccoc5)OC(=O)[C@H]5O[C@]54[C@]3(C)C(=O)C[C@@H]12 [Obacunone] | 108 ± 7.3% | 109 ± 19%
18 | Cc1cc(NC(=O)c2cccc(NC(=O)/C=C/CN(C)C)c2)ccc1Nc1nccc(-c2cccnc2)n1 | 92 ± 6.9% | 113 ± 5.2%
19 | Nc1cccc(-c2nc(N3CCOCC3)c3oc4ncccc4c3n2)c1 [PIK-inhibitors] | 82.5 ± 19% | 103 ± 15%
20 | O=C(O)c1c[nH]c2c(ccc3ccccc32)c1=O | 87 ± 11% | 106 ± 6.8%
21 | Cc1nc(Nc2cnn(C3CCNCC3)c2)nc2c1N(C)C(=O)c1cc3ccccc3cc1N2C | 95.6 ± 2.2% | 104.2 ± 0.14%
22 | CCOc1cc2ncc(C#N)c(Nc3ccc(OCc4ccccn4)c(Cl)c3)c2cc1NC(=O)/C=C/CN(C)C [Neratinib(HKI-272)] | 106 ± 20% | 100 ± 3.7%
23 | O=C(O)c1cc(NCc2cc(O)ccc2O)ccc1O [Lavendustin C] | 111 ± 13% | 104 ± 1.9%
24 | CC(C)=CCc1cc2c(cc1O)oc(=O)c1c3ccc(O)cc3oc21 [Psoralidin] | 111 ± 27% | 124 ± 22%

Row | Compound | cell viability [1] | cell viability [2]
25 | O=C(Nc1cc(C(F)(F)F)ccc1N1CCCCC1)c1ccncc1 | 99.5 ± 9.8% | 129 ± 17%
26 | COc1ccc(S(=O)(=O)N(CCO)c2ccccc2CN(C)C/C=C/c2ccc(Cl)cc2)cc1 [KN-93 Phosphate] | 99.1 ± 2.2% | 101 ± 5.2%
27 | Cc1cc(Nc2nc(N[C@@H](C)c3ccc(F)cc3)c(C#N)cc2F)n[nH]1 | 123 ± 7.3% | 99.4 ± 3.3%
28 | CN1CC(O)C2=C/C(=N/NC(N)=O)C(=O)C=C21 (stereo unspecified) [Carbazochrome] | 93.7 ± 20% | 107 ± 9.7%
29 | N#CC(=Cc1ccc2[nH]ccc2c1)C(N)=C(C#N)C#N | 104 ± 20% | 103.5 ± 0.36%
30 | O=C1Cc2c([nH]c3ccc(Br)cc23)-c2ccccc2N1 [KenPaullone] | 91.6 ± 2.8% | 95.2 ± 16%
31 | Cc1[nH]c(/C=C2\C(=O)Nc3ccccc32)c(C)c1CCC(=O)O | 107 ± 18% | 108 ± 14%
32 | O=C1NC(=O)/C(=C/c2ccc(-c3ccc(F)cc3O)o2)S1 | 106 ± 2.7% | 95.5 ± 9.9%
33 | N#Cc1ccc2[nH]c(O)c(-c3ccc(CN4CCOCC4)cn3)c2c1 | 112 ± 0.85% | 106 ± 5.3%
34 | CC#CC(=O)Nc1ccc2ncnc(Nc3cccc(Br)c3)c2c1 | 99.9 ± 3.4% | 98.9 ± 4.2%
35 | COc1cc2ncnc(Nc3cccc(O)c3)c2cc1OC | 109 ± 6.3% | 109 ± 8.6%
36 | Cc1cccc(/C=N/Nc2cc(N3CCOCC3)n3nc(-c4ccncc4)cc3n2)c1 | 95.5 ± 11% | 122 ± 4.4%
37 | Cn1cc(-c2ccc3ncc(Cc4ccc5ncccc5c4)n3n2)cn1 | 100 ± 16% | 119 ± 16%
38 | CNC(=O)c1ccccc1Nc1nc(Nc2ccc(N3CCNCC3)cc2)ncc1Cl | 17.4 ± 13% | 23 ± 6.8%
39 | C=CC(=O)Nc1cccc(Nc2nc(Nc3ccc(Oc4ccnc(C(=O)NC)c4)cc3)ncc2F)c1 | 114 ± 24% | 108 ± 9.3%
40 | CCOc1cc(N2CCC(O)CC2)ccc1Nc1ncc2c(n1)N(C)c1ccccc1C(=O)N2C | 98.8 ± 5.5% | 98.8 ± 2%
41 | CC(C)=CCC[C@](C)(O[C@@H]1O[C@H](CO[C@@H]2O[C@H](CO)[C@@H](O)[C@H](O)[C@H]2O)[C@@H](O)[C@H](O)[C@H]1O)[C@H]1CC[C@]2(C)[C@@H]1[C@H](O)C[C@@H]1[C@@]3(C)CC[C@H](O[C@@H]4O[C@H](CO)[C@@H](O)[C@H](O)[C@H]4O)C(C)(C)[C@@H]3CC[C@]12C [Gypenoside XVII] | 95.8 ± 9.3% | 102 ± 7%
42 | C=CC(=O)Nc1cccc(Nc2nc(Nc3ccc(OCCOC)cc3)ncc2F)c1 | 103 ± 10% | 110 ± 6.4%
43 | c1cc(-c2cnn3cc(-c4ccc(OCCN5CCCCC5)cc4)cnc23)ccn1 | 95.5 ± 6% | 117 ± 10%
44 | CC(=O)Nc1nc(C)c(-c2ccc(Cl)c(S(=O)(=O)NCCO)c2)s1 | 104 ± 3.5% | 97.8 ± 21%
45 | CCCCCCCCCCCCC/C=C/[C@H](O)[C@@H](N)CO [L-threo-Sphingosine C-18] | 94 ± 9.1% | 113 ± 2.5%
46 | Oc1cc(O)cc(/C=C/c2ccc(O)c(O)c2)c1 [Piceatannol] | 101 ± 6.1% | 108 ± 11%
47 | O=c1oc2c(O)c(O)cc3c(=O)oc4c(O)c(O)cc1c4c23 [Ellagic acid] | 92.5 ± 28% | 99.5 ± 11%
48 | CCC(=O)N1CCN(c2ccc(-n3c(=O)ccc4cnc5ccc(-c6cnc7ccccc7c6)cc5c43)cc2C(F)(F)F)CC1 [Torin 1] | 104 ± 4.5% | 108 ± 6.9%
